In PubChem BioAssay:
Unmarked numbers belong to inactive results. Active and inactive are the calls of the source.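 How the source made its calls, unless noted: active means compounds that lower survival of DLD-1 colon cancer cells in the luminescence readout, no cutoff given; inactive means the rest.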

Experiment: reduced SW480 viability measured with CellTiter-Glo, NPC library, primary (AID 1117343;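 active means compounds that lower viability of the colon cancer cells in the luminescence readout, with no numeric limit stated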)
Settings: CellTiter-Glo luminescence; at 20 µM (top of the series)

| Structure (SMILES) | viability decrease (inhibition) |
| --- | --- |
| O=c1[nH]cc(F)c(=O)[nH]1 | 28.6% |
| CCc1nc(N)nc(N)c1-c1ccc(Cl)cc1 | 95.5% (active) |
| CCc1cccc2c3c([nH]c12)C(CC)(CC(=O)O)OCC3 (stereo not drawn) | -4.5% |
| Nc1ncn([C@@H]2O[C@H](CO)[C@@H](O)[C@H]2O)c(=O)n1 | 113% (active) |
| Cc1ccccc1C(OCCN(C)C)c1ccccc1 (stereo not drawn) | 45.8% |
| Cc1ccc(C)c(OCCCC(C)(C)C(=O)O)c1 | 20.7% |
| NC(=O)c1cnccn1 | -1.8% |
| CCCCCCNC(=O)n1cc(F)c(=O)[nH]c1=O | 83.7% (active) |
| COC1=CC(=O)C[C@@H](C)[C@]12Oc1c(Cl)c(OC)cc(OC)c1C2=O | 64.1% (active) |
| Cc1ncc([N+](=O)[O-])n1CC(C)O (stereo not drawn) | 5.3% |
| N[C@@H](C(=O)N[C@@H]1C(=O)N2C(C(=O)O)=C(Cl)CS[C@H]12)c1ccccc1 | 26.8% |
| CO[C@@]1(NC(=O)Cc2cccs2)C(=O)N2C(C(=O)O)=C(COC(N)=O)CS[C@@H]21 | 8.9% |
| OCCN1CCN(CCCN2c3ccccc3Sc3ccc(C(F)(F)F)cc32)CC1 | 157% (active) |
| CN(C)CCOC(c1ccc(Cl)cc1)c1ccccn1 (stereo not drawn) | 6% |
| Cc1onc(-c2c(Cl)cccc2Cl)c1C(=O)N[C@@H]1C(=O)N2[C@@H]1SC(C)(C)[C@@H]2C(=O)O | 18.3% |
| COc1cc2nc(N(C)CCCNC(=O)C3CCCO3)nc(N)c2cc1OC (stereo not drawn) | 19.4% |
| NS(=O)(=O)c1cc(C2(O)NC(=O)c3ccccc32)ccc1Cl (stereo not drawn) | 16.8% |
| CN(C)CCc1c[nH]c2ccc(C[C@H]3COC(=O)N3)cc12 | 26.5% |
| Cc1ccc(-c2cc(C(F)(F)F)nn2-c2ccc(S(N)(=O)=O)cc2)cc1 | 66.6% (active) |
| CN[C@H]1CC[C@@H](c2ccc(Cl)c(Cl)c2)c2ccccc21 | 120% (active) |

| Structure (SMILES) | viability decrease (inhibition) |
| --- | --- |
| O=S(=O)(O)CCS | -2.4% |
| C/C=C/C(=O)N(CC)c1ccccc1C | 19.5% |
| COc1ccc(OC)c(C(O)CNC(=O)CN)c1 (stereo not drawn) | -26.4% |
| Cn1cnc([N+](=O)[O-])c1Sc1ncnc2nc[nH]c12 | 77.3% (active) |
| c1ccc2[nH]c(-c3cscn3)nc2c1 | -9.9% |
| CCCNCC(O)COc1ccccc1C(=O)CCc1ccccc1 (stereo not drawn) | 41% |
| NC(=O)N1c2ccccc2CC(=O)c2ccccc21 | 5.4% |
| Cc1cn([C@H]2C[C@H](N=[N+]=[N-])[C@@H](CO)O2)c(=O)[nH]c1=O | -5.4% |
| CN(CCOc1ccc(CC2SC(=O)NC2=O)cc1)c1ccccn1 (stereo not drawn) | 17.9% |
| COc1ccccc1OCC(O)COC(N)=O (stereo not drawn) | 11.1% |
| OC(CCN1CCCC1)(c1ccccc1)C1CCCCC1 (stereo not drawn) | 22.1% |
| O=C1C(CCS(=O)c2ccccc2)C(=O)N(c2ccccc2)N1c1ccccc1 (stereo not drawn) | 15.3% |
| COC(=O)Nc1nc2ccc(C(=O)c3ccccc3)cc2[nH]1 | 27.7% (active) |
| CCn1cc(C(=O)O)c(=O)c2cc(F)c(N3CCN(C)CC3)cc21 | -27.3% |
| CN1CCCC(n2nc(Cc3ccc(Cl)cc3)c3ccccc3c2=O)CC1 (stereo not drawn) | -0.2% |
| NCc1ccc(S(N)(=O)=O)cc1 | 14.1% |
| Clc1ccc2c(c1)C(N1CCNCC1)=Nc1ccccc1O2 | 90% (active) |
| CC(C)(C)NCC(O)COc1cccc2c1C[C@H](O)[C@H](O)C2 (stereo partly drawn) | 2.8% |
| NS(=O)(=O)c1cc2c(cc1Cl)NC=NS2(=O)=O | 5.5% |

Experiment: NPC library primary testing for decreased DLD-1 cell viability via CellTiter-Glo (AID 1117346)
Settings: DLD-1 viability, CellTiter-Glo luminescence; at 20 µM (top of the series)

| Structure (SMILES) | viability decrease (inhibition) |
| --- | --- |
| O=c1[nH]cc(F)c(=O)[nH]1 | 26.6% |
| CCc1nc(N)nc(N)c1-c1ccc(Cl)cc1 | 35% |
| CCc1cccc2c3c([nH]c12)C(CC)(CC(=O)O)OCC3 (stereo not drawn) | -11.6% |
| Nc1ncn([C@@H]2O[C@H](CO)[C@@H](O)[C@H]2O)c(=O)n1 | 91% (active) |
| Cc1ccccc1C(OCCN(C)C)c1ccccc1 (stereo not drawn) | -5% |
| Cc1ccc(C)c(OCCCC(C)(C)C(=O)O)c1 | 0.75% |
| NC(=O)c1cnccn1 | -1.9% |
| CCCCCCNC(=O)n1cc(F)c(=O)[nH]c1=O | 30.3% |
| COC1=CC(=O)C[C@@H](C)[C@]12Oc1c(Cl)c(OC)cc(OC)c1C2=O | 20% |
| Cc1ncc([N+](=O)[O-])n1CC(C)O (stereo not drawn) | -0.75% |
| N[C@@H](C(=O)N[C@@H]1C(=O)N2C(C(=O)O)=C(Cl)CS[C@H]12)c1ccccc1 | -20.5% |
| CO[C@@]1(NC(=O)Cc2cccs2)C(=O)N2C(C(=O)O)=C(COC(N)=O)CS[C@@H]21 | -14.4% |
| OCCN1CCN(CCCN2c3ccccc3Sc3ccc(C(F)(F)F)cc32)CC1 | 101% (active) |
| CN(C)CCOC(c1ccc(Cl)cc1)c1ccccn1 (stereo not drawn) | -7% |
| Cc1onc(-c2c(Cl)cccc2Cl)c1C(=O)N[C@@H]1C(=O)N2[C@@H]1SC(C)(C)[C@@H]2C(=O)O | -11.8% |
| COc1cc2nc(N(C)CCCNC(=O)C3CCCO3)nc(N)c2cc1OC (stereo not drawn) | 0.1% |
| NS(=O)(=O)c1cc(C2(O)NC(=O)c3ccccc32)ccc1Cl (stereo not drawn) | -4% |
| CN(C)CCc1c[nH]c2ccc(C[C@H]3COC(=O)N3)cc12 | 24.6% |
| Cc1ccc(-c2cc(C(F)(F)F)nn2-c2ccc(S(N)(=O)=O)cc2)cc1 | 50.1% (active) |
| CN[C@H]1CC[C@@H](c2ccc(Cl)c(Cl)c2)c2ccccc21 | 98% (active) |

| Structure (SMILES) | viability decrease (inhibition) |
| --- | --- |
| O=S(=O)(O)CCS | -8.8% |
| C/C=C/C(=O)N(CC)c1ccccc1C | -26.5% |
| COc1ccc(OC)c(C(O)CNC(=O)CN)c1 (stereo not drawn) | 0.7% |
| Cn1cnc([N+](=O)[O-])c1Sc1ncnc2nc[nH]c12 | 35.5% (active) |
| c1ccc2[nH]c(-c3cscn3)nc2c1 | -17.1% |
| CCCNCC(O)COc1ccccc1C(=O)CCc1ccccc1 (stereo not drawn) | 10.6% |
| NC(=O)N1c2ccccc2CC(=O)c2ccccc21 | 15.6% |
| Cc1cn([C@H]2C[C@H](N=[N+]=[N-])[C@@H](CO)O2)c(=O)[nH]c1=O | -4.95% |
| CN(CCOc1ccc(CC2SC(=O)NC2=O)cc1)c1ccccn1 (stereo not drawn) | -28.4% |
| COc1ccccc1OCC(O)COC(N)=O (stereo not drawn) | -10.7% |
| OC(CCN1CCCC1)(c1ccccc1)C1CCCCC1 (stereo not drawn) | 10.7% |
| O=C1C(CCS(=O)c2ccccc2)C(=O)N(c2ccccc2)N1c1ccccc1 (stereo not drawn) | -15.6% |
| COC(=O)Nc1nc2ccc(C(=O)c3ccccc3)cc2[nH]1 | 51.5% (active) |
| CCn1cc(C(=O)O)c(=O)c2cc(F)c(N3CCN(C)CC3)cc21 | -10.3% |
| CN1CCCC(n2nc(Cc3ccc(Cl)cc3)c3ccccc3c2=O)CC1 (stereo not drawn) | 37.8% |
| NCc1ccc(S(N)(=O)=O)cc1 | 13.8% |
| Clc1ccc2c(c1)C(N1CCNCC1)=Nc1ccccc1O2 | 19.2% |
| CC(C)(C)NCC(O)COc1cccc2c1C[C@H](O)[C@H](O)C2 (stereo partly drawn) | -5.7% |
| NS(=O)(=O)c1cc2c(cc1Cl)NC=NS2(=O)=O | -6.2% |
